Data published in PubChem BioAssay AID720514 (Broad Institute, 2013).
Screen size: about 2,100 compounds; about 300 (14%) were called active. Another 2% or so got no clear call; they are omitted.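 The calls were made as follows: active = every replicate test run called active, with the signal falling and half-maximal concentration within twice the top valid dose; inconclusive = the replicate test runs disagree in their calls; inactive = every test run inactive, including effects in the opposite direction.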 Only a sample is shown. Potency and affinity values are given separately.

Experiment: reduced cellular PGC1a acetyl-lysine signal – cell-based, cherry-picked samples, dose response (AID 720514);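 also: 0% = neutral control wells and -100% = positive control wells; actives lower the acetylation signal so they count as inhibitors of PGC1a acetylation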
Conditions: U2OS PGC1a acetylation, AlphaLISA, overnight; series mostly up to 19.5 µM; activity change, negative = inhibition: at the top concentration

Activity change, negative = inhibition, inactive:
Cc1csc(NC(=O)CSc2nsc(SCC(=O)Nc3nc(C)cs3)c2C#N)n1 75%
CN1CCN(c2ccc(CNC(=O)c3ccc(-c4ccnn4C)c4ccoc34)cc2)CC1 66.9%
COc1cc(CN2CCCC(CO)(Cc3cccc(Cl)c3)C2)cc2c1OCO2 (stereo not given) 61.2%
CCOc1ccc(N(C)S(=O)(=O)c2cc(-c3cc(C)no3)ccc2C(C)C)cc1 144%
C[C@@H]1CN([C@@H](C)CO)C(=O)c2c(c3ccccc3n2C)-c2ccccc2CO[C@@H]1CN(C)C(=O)Nc1ccc2c(c1)OCO2 163% [at 21 µM]
COC(=O)c1cc(S(=O)(=O)N2CCN(c3ccc(C(C)=O)cc3)CC2)c[nH]1 112%
CCC(=O)N(CC)c1nc(-c2ccc(OC)cc2)cs1 58.5%
CSc1nc(NCc2ccco2)c2ccccc2n1 41.5%
Cc1ccc2oc(-c3ccc(NC(=O)c4cccnc4)cc3)nc2c1 276%
CC(C)CCNc1nc(N2CCCC2)c2c(c1C#N)CCN(C)C2 68.1% [at 10 µM]
CC/C(=C(\c1ccc(O)cc1)c1ccc(OCCN(C)C)cc1)c1ccccc1 137% [at 10 µM]
OC(c1ccccc1)(C1CCCCC1)C(CN1CCOCC1)c1ccccc1 (stereo not given) 75.2% [at 10 µM]
COc1ccccc1CN1CCCC(C(=O)N(C)Cc2ccccc2)C1 (stereo not given) 56.3% [at 10 µM]
COc1ccc(CCC(=O)NCCS(=O)(=O)N2CCN(c3ccccc3)CC2)cc1 49.9%
CCN1CCN(C(=O)c2ccc3c(=O)n(CCC4=CCCCC4)c(=O)[nH]c3c2)CC1 90.2%
O=[N+]([O-])c1ccc(N2CCN(CC3CCCCC3)CC2)cc1 41.3%
c1ccc(C(c2nnnn2Cc2cccs2)N2CCN(C3CCCC3)CC2)cc1 (stereo not given) 49.8%
c1ccc(Cn2nnnc2C(c2cccs2)N2CCCCCC2)cc1 (stereo not given) 44.4%
COc1ccc(C(c2nnnn2C2CCCC2)N2CCC(C)CC2)c(OC)c1 (stereo not given) 74.1%
CC(C)C(c1nnnn1Cc1ccccc1)N(Cc1ccco1)Cc1cccs1 (stereo not given) 141%
COc1ccc(-n2nnnc2CNC(=O)c2ccc3ccccc3c2)cc1 48.8% [at 10 µM]
c1ccc(CN2OCC3Cn4c(nc5ccccc54)C32)cc1 (stereo not given) 31.5%
COc1cccc(CN2C[C@@H]3N[C@H](C2)C3c2ccc(-c3ccccc3F)cc2)c1 (stereo not given in full) 46.1%
CCOC(=O)Cn1cnc2scc(-c3ccccc3)c2c1=O 18%
O=C(Cc1ccccc1)Nc1nc(-c2ccc(F)c(F)c2)cs1 75%
Cc1cccc(-c2ccc(C3[C@@H]4CN(C(=O)C5CCCCC5)C[C@H]3N4)cc2)c1 (stereo not given in full) 58.1% [at 10 µM]
COc1cccc(CN2C[C@@H]3N[C@H](C2)C3c2ccc(-c3cccc(C#N)c3)cc2)c1 (stereo not given in full) 79.6%
COc1cccc(-c2ccc(C3[C@@H]4CN(Cc5ccccn5)C[C@H]3N4)cc2)c1 (stereo not given in full) 59.2%
COc1ccccc1CN1C[C@@H]2N[C@H](C1)C2c1ccc(-c2ccccc2OC)cc1 (stereo not given in full) 40.7% [at 21 µM]
COc1cccc(C(=O)c2c[nH]c(C(=O)NCc3cccnc3)c2)c1 269%
CCN(CC)S(=O)(=O)c1c(Br)cc(C)cc1Br 56.1%
CCN(CC)c1ccc(N)cc1S(=O)(=O)Nc1ccccc1OC 63.3%
O=C(C(Cc1ccccc1)n1cccc1)N1CCN(c2ccccc2)CC1 (stereo not given) 156%
O=C(c1ccccc1)c1nn(-c2ccc(Cl)cc2)c(=O)cc1C(F)(F)F 57% [at 10 µM]
CCn1c(=S)[nH]c2cc(S(=O)(=O)N3CCCCC3)ccc21 144%
C[C@@H]1CN([C@H](C)CO)C(=O)c2cccc(NC(=O)c3ccc(-c4nccs4)cc3)c2O[C@@H]1CN(C)Cc1ccc(C(=O)Nc2ccccc2N)cc1 114%
CC(C)C#Cc1ccc([C@@H]2[C@H](CO)N3C(=O)CN(C(=O)NC4CCCC4)C[C@@H]23)cc1 23.8%
CC1(C)OC(C)(C)/C(=C\c2ccc(OCC(N)=O)cc2)C1=O 57% [at 10 µM]
COc1ccc(S(=O)(=O)N(Cc2ccccc2)Cc2nc(-c3ccccc3)no2)cc1 68.8%
Cc1c(OCc2ccc(C(=O)O)cc2)ccc2c(-c3ccccc3)cc(=O)oc12 43.5%
C[C@H](CO)N1C[C@H](C)[C@@H](CN(C)S(=O)(=O)c2ccccc2)OCCCC[C@H](C)Oc2ccc(NC(=O)Nc3cccc4ccccc34)cc2C1=O 48.3% [at 21 µM]
CC(C)NC(=O)N(C)C[C@H]1OCCCC[C@@H](C)Oc2ccc(NC(=O)Cc3ccccc3)cc2C(=O)N([C@@H](C)CO)C[C@H]1C 45.8%
CC(C)NC(=O)Nc1ccc2c(c1)C(=O)N([C@@H](C)CO)C[C@@H](C)[C@@H](CN(C)S(=O)(=O)c1ccccc1)OCCCC[C@H](C)O2 43.1%
C[C@@H]1CN([C@H](C)CO)C(=O)c2cc(N(C)C)ccc2O[C@@H](C)CCCCO[C@H]1CN(C)C(=O)Nc1ccccc1 69%
COCCOC(=O)N1C(=O)[C@@]2(c3ccccc31)[C@H](c1ccccc1OCCO)N1[C@H](c3ccccc3)[C@H](c3ccccc3)OC(=O)[C@H]1[C@@H]2C(=O)N1CCCCCCC1 29.6%
c1ccc(-c2c(-c3ccccc3)n(Cc3ccco3)c3ncnc(NCCCn4ccnc4)c23)cc1 228%
O=C(CSc1nc2c(sc3ccccc32)c(=O)n1CCc1ccccc1)NCc1ccco1 44.7%
C=CCn1c(SCC(=O)NC(=O)NCc2ccco2)nc2sc(CC)cc2c1=O 35.5%
CCOC(=O)c1ccc(NC(=O)Nc2ccc(F)cc2)cc1 34.3%
CC(=O)Nc1ccc(Nc2ncnc3c2cnn3-c2ccc(C)cc2C)cc1 105%
Cc1cc(Nc2cccc(Cl)c2)c2ccccc2n1 75.5%
Cc1cc(C)c(S(=O)(=O)Nc2ccccc2-c2ccccc2)c(C)c1 96.5%
COc1ccccc1-c1ccc2c(c1)O[C@@H](CN(C)Cc1ccc3c(c1)OCO3)[C@@H](C)CN([C@@H](C)CO)S2(=O)=O 65.4%
COC(=O)c1ccc(NC(=O)C23CC4CC(C2)CC(n2cnc(Cl)n2)(C4)C3)cc1 81.3%
CCOc1ccc(N2C(=O)CC(Cc3ccc(Br)cc3)C2=O)cc1 (stereo not given) 46.2%
CCOc1ccc(S(=O)(=O)N2c3ccccc3CC2C)cc1 (stereo not given) 52.3%
CCCCN=C1NC(=O)C(CC(=O)Nc2ccc(Cl)cc2)S1 (stereo not given) 77.7%
O=C(Cc1ccccc1)N1CCN(C(=O)c2cccs2)CC1 74.4%
CCN1CCN(c2ncc(C(=O)Nc3cc(Cl)ccc3OC)c3ccccc23)CC1 52.8% [at 10 µM]
CCN1CCN(c2cc(C)c3cc(NC(=O)c4ccc(Br)o4)ccc3n2)CC1 39.5%
C[C@H]1CN([C@@H](C)CO)C(=O)c2cccc(NS(=O)(=O)c3ccc(F)cc3)c2O[C@H]1CN(C)Cc1ccc(C(F)(F)F)cc1 70.5%
COc1ccc(S(=O)(=O)N(C)C[C@@H]2Oc3cc(C#CC4CC4)ccc3S(=O)(=O)N([C@@H](C)CO)C[C@@H]2C)cc1 51.9%
COc1ccc(S(=O)(=O)N(C)C[C@@H]2Oc3cc(C#CC4CC4)ccc3S(=O)(=O)N([C@H](C)CO)C[C@@H]2C)cc1 43%
CCCCC(=O)Nc1ccc(NC(=O)c2cccs2)cn1 38.6%
OCCNc1nc(N2CCCCC2)nc2ccccc12 45.5%
O=[N+]([O-])c1cc(-c2nnc(Nc3ccc(O)cc3)c3ccccc23)ccc1N1CCOCC1 90.6%
Cc1ccc(-c2nnc(Nc3ccc4c(c3)OCO4)c3ccccc23)cc1S(=O)(=O)NCCO 76.8%
Cc1ccc2c(CN(Cc3ccccc3)Cc3ccccc3)cc(=O)oc2c1 38.4%
COCCNC(=O)c1ccc(C)cc1C 24.6%
COc1ccc(S(=O)(=O)N2CC[C@@H]3[C@H](CO)Nc4ccc(-c5ccccc5F)cc4[C@@H]32)cc1 68.9% [at 21 µM]
Cc1ccc(S(=O)(=O)N(Cc2ccc(F)cc2)Cc2ccco2)cc1 84.4%
CCOc1ccc(Nc2oc(-c3ccc(Cl)cc3)nc2C#N)cc1 58% [at 10 µM]
COCC(=O)Nc1ccc2c(c1)OC[C@@H](C)N(CCc1ccccc1)C[C@H](C)[C@H](OC)CN(C)C2=O 51.7%
COc1ccc(S(=O)(=O)N(C)C[C@@H]2Oc3ccc(NC(=O)CCN4CCOCC4)cc3C(=O)N([C@H](C)CO)C[C@H]2C)cc1 22.6%
CO[C@@H]1CN(C)C(=O)c2cc(NC(=O)c3ccc4c(c3)OCO4)ccc2OC[C@@H](C)N(CC2CC2)C[C@H]1C 17.3% [at 21 µM]
COC(=O)c1c(NC(=O)COC(=O)[C@@H](NS(=O)(=O)c2ccccc2)C(C)C)sc2c1CCC2 67.1%
Cc1cc(Nc2ccccc2)cc(=O)n1C 16.7%
CCN(CC)CCOc1ccc(/C(=C(\Cl)c2ccccc2)c2ccccc2)cc1 61.5% [at 10 µM]
COc1ccc(CN(CCC(C)C)S(=O)(=O)c2ccccc2Br)cc1 127%
O=C(NC1CCCCC1)c1cccnc1C(=O)O 37.9%
Nc1nnc(SCC(=O)NC2CCCCC2)n1-c1ccccc1 11.5%
Cc1ccccc1Cn1cc(NC(=O)c2cc(-c3cccs3)on2)cn1 81%
Cc1cc2cc3c(cc2nc1SCC(=O)OC(C)C)OCCO3 60.8%
Cc1cccc(-c2ccc3[nH]c4c(c3c2)CCN2C[C@@H]([C@H](C)O)[C@@H](N(C)C(=O)NC3CCCCC3)C[C@@H]42)c1 56.9%
O=C(Nc1ccc(-c2noc(CCc3ccccc3)n2)cc1)c1cccnc1 407%
COC(=O)c1ccc2[nH]c3cccc(/C(=C/c4ccccc4)c4ccccc4)c3c2c1 55%
O=C(Nc1cnc2ccccc2c1)c1cccnc1 156% [at 5 µM]
COc1ccc(Br)cc1CNc1ccccc1 103%
Cc1cc(C)n2c(SCC(=O)NCc3ccco3)nnc2n1 22.2%
CCn1c(SCC(=O)Nc2ccc(NC(=O)c3ccco3)cc2)nnc1-c1cccs1 162% [at 10 µM]
NC(=O)Cc1ccc2c(c1)[nH]c1ccccc12 177%
Cc1ccc(S(=O)(=O)N2C[C@@H]3N[C@H](C2)[C@@H]3c2ccc(-c3cccc(C)c3)cc2)cc1 23.7%
O=S(=O)(c1ccc(Cl)cc1)N1[C@@H]2CNC[C@H]1C2c1ccc(-c2cccc(F)c2)cc1 (stereo not given in full) 115% [at 21 µM]
Cc1ccccc1-c1ccc(C2[C@@H]3CN(S(=O)(=O)c4ccccc4C)C[C@H]2N3)cc1 (stereo not given in full) 50.7%
COc1ccccc1-c1ccc(C2[C@@H]3CN(S(=O)(=O)c4ccc(C)cc4)C[C@H]2N3)cc1 (stereo not given in full) 43.6% [at 21 µM]
